Shown are actives, neighbours in structure and some others; about 5.7% of the full set was active somewhere.
BAZ2B inh: qHTS Assay for Inhibitors of BAZ2B. Bromodomain adjacent to zinc finger domain protein 2B (Homo sapiens), Q9UIF8. AlphaScreen BAZ2B-H3K14Ac peptide displacement. Potency, µM (series often up to 114 µM), for the others: at the highest dose activity change, negative = inhibition, hits mostly inhibitors. 4.4% of 360,000 active; note: potency is the fitted concentration of half-maximal effect; % is set by controls: 0 for no effect and ±100 for the full control effect; nearly all actives have a fitted effect of over 60% in size
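AlphaScreen displacement of biotin-H3(5-23)K14Ac peptide (50 nM final) from BAZ2B (50 nM final) in PBS pH 7.4, 0.01% Tween-20; complex preformed 30 min RT, then compounds (top 110 uM) 30 min RT, beads 20 min dark.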
L3MBTL1 inh: qHTS Assay for the Inhibitors of L3MBTL1. Lethal(3)malignant brain tumor-like protein 1 (Homo sapiens), Q9Y468. AlphaScreen L3MBTL1–H3K9me1 peptide binding. Potency, µM (series often up to 57.1 µM), without a hit: at the highest dose activity, negative = inhibition, most hits filed as inhibitors. 0.66% of 230,000 active; note: potency is the fitted concentration of half-maximal effect; % is set by controls: 0 for no effect and ±100 for the full control effect; nearly all actives have a fitted effect of over 60% in size
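Displacement of a biotinylated histone H3(1-15) peptide monomethylated at Lys9 (75 nM) from L3MBTL1 (50 nM) was measured by AlphaScreen after a 30 min room-temperature compound incubation; cefsulodin titration served as intraplate control.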
KDM4E inh: qHTS Assay for Inhibitors of Human Jumonji Domain Containing 2E (JMJD2E); Lysine-specific demethylase 4E (Homo sapiens), B2RXH2; JMJD2E catalytic domain, FDH-coupled NADH fluorescence (FDH is formaldehyde dehydrogenase); Potency, µM (series often up to 57.1 µM), without a hit: at the highest dose activity change, negative = inhibition, usual class: inhibitors; 1.6% of 230,000 active; active = well fitted inhibition curve with a large enough effect, not every such curve was filed as active; inconclusive = small, poorly fitted or top-dose-only effect, or another doubt; inactive = no such curve, though single readings can be large or run the other way;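 note: potency is the fitted concentration of half-maximal effect; 0% = wells with enzyme and -100% = buffer wells without enzyme; nearly all actives have a fitted effect of over 50% in size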
HP1b chromo inh: HTS for Inhibitors of HP1-beta Chromodomain Interactions with Methylated Histone Tails; AlphaScreen HP1-beta / biotin-H3K9me3 peptide binding; 0.56% of 390,000 active; Potency, µM (series often up to 114 µM), without a hit: top-dose activity change, negative = inhibition, actives largely listed as inhibitors; Chromobox protein homolog 1 (Homo sapiens), P83916; note: potency is the fitted concentration of half-maximal effect; nearly all actives have a fitted effect of over 70% in size
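AlphaScreen: HP1-beta (50 nM) preformed 30 min with biotin-H3(1-18)K9me3 peptide (50 nM) in PBS pH 7.4, 0.01% Tween-20. Compound added for 30 min at RT, then streptavidin donor/nickel chelate acceptor beads (10 ug/mL) for 30 min.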
JMJD2A Tudor: qHTS Assay for Inhibitors of JMJD2A-Tudor Domain; AID 504339, 2011; Potency, µM (doses to about 114 µM), for inactives: at the top dose activity change, negative = inhibition, hits mostly inhibitors; AlphaScreen JMJD2A-Tudor / H3K4me3 peptide binding; 4.4% of 390,000 active; Lysine-specific demethylase 4A (Homo sapiens), O75164; note: potency is the fitted concentration of half-maximal effect; % is set by controls: 0 for no effect and ±100 for the full control effect; nearly all actives have a fitted effect of over 50% in size
PI5P4Ka inh: qHTS for Inhibitors of phosphatidylinositol 5-phosphate 4-kinase (PI5P4K) | Phosphatidylinositol 5-phosphate 4-kinase type-2 alpha (Homo sapiens), P48426 | max response, % | 1.2% of 330,000 active | PI5P4Kalpha enzyme, ADP-Glo luminescence, 60 min; active compounds read low; active = max response of -50% or lower; inconclusive = between -30% and -50%; inactive = -30% or higher; note: value at the top dose of about 77 µM; % is set by controls: 0 for no effect and ±100 for the full control effect
Target sequence (P48426 whole entry, looked up): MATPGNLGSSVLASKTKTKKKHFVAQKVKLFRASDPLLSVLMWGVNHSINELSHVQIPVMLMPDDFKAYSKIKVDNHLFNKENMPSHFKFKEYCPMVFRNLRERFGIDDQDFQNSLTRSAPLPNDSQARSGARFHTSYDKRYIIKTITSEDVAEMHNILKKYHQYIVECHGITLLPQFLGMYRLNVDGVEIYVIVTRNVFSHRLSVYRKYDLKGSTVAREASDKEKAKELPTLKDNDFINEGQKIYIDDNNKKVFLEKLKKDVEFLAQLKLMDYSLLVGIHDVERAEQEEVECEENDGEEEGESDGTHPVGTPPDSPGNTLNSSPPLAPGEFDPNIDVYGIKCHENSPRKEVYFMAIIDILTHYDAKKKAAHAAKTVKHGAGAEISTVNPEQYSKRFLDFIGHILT
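Enzyme plus substrate dispensed, test compounds pinned in, then ATP (5 microM final) added. After 60 min at RT, ADP-Glo reagent 1 for 45 min and reagent 2 for 30 min preceded luminescence imaging.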
An asterisk follows results filed as active; ? = inconclusive; nt = no result shown; [ ] = dose if it differs, or a comment. Unless noted, calls come from the whole dose curve; as a rule, active = well fitted inhibition curve with a large enough effect; inconclusive = small, poorly fitted or top-dose-only effect; inactive = no such curve, though single readings can be large or run the other way.

SMILES | BAZ2B inh | L3MBTL1 inh | KDM4E inh | HP1b chromo inh | JMJD2A Tudor | PI5P4Ka inh
c1ccc2c3c(cc(N4CCOCC4)c2c1)OC1(N2CCOCC2)CCCCC1O3 (stereo unspecified) | ? | 28µM* | ? | 4% | ? | nt
CCCCCn1c(-c2cccc(C)c2)nc2ccccc21 | 115% | nt | nt | 143% | 55% | nt
CCCc1nc2ccccc2c(=O)n1NC(=O)c1c(O)c2ccccc2n(C)c1=O | -33% | 6% | -4% | 16% | -8% | 1
O=C1C(=O)C(Cl)=C(Cl)C(Cl)=C1Cl | nt | nt | nt | nt | nt | -54*
O=C(Nc1ccc(N2CCCC2)cc1)c1cc([N+](=O)[O-])ccc1N1CCOCC1 | ? | nt | nt | ? | 45µM* | 2
O=c1c2ccccc2sn1-c1ccc(S(=O)(=O)N2CCCC2)cc1 | 7.1µM* | 2% | ? | 1.4µM* | 11µM* | nt
O=C(CCCn1nnnc1CN1CCOCC1)N1CCC(c2ccc(F)cc2)C1 (stereo unspecified) | -21% | nt | nt | 37% | -4% | 3
O=C1CN(Cc2nc3cc(Cl)ccc3c(=O)[nH]2)CCN1 | -17% | nt | -4% | 51% | 2.5µM* | -2
CCCCNc1c(-c2ccc(OC)c(SC3CCCCC3)c2)nc2cc(C)ccn12 | ? | 14% | nt | -15% | 56µM* | 0
Cc1ccccc1S(=O)(=O)Cc1ccc(C(=O)NC2CC2)o1 | 0% | nt | nt | -22% | 50µM* | 4
Cc1c(N=NC2=C(O)CCCC2=O)c(=O)n(-c2ccccc2)n1C | 22µM* | -8% | -8% | ? | 14µM* | 3
CCOc1ccc(CNC(=O)Cn2c(=O)c3cccn3c3ccc(F)cc32)cc1OC | -6% | nt | nt | -7% | -26% | nt
CCN(c1ccc(C)cc1)S(=O)(=O)c1nnc(NC(=O)C2CCCCC2)s1 | 18% | nt | nt | 111% | 17% | nt
Cn1c(=O)c2c(O)c([N+](=O)[O-])c(=O)n(C)c2n(C)c1=O | -12% | nt | ? | 17% | -7% | 1
COc1ccc(-c2c(C3C4C=CCCC4(C)C(=O)N3Cc3ccccc3)ccc3ccccc23)cc1 (stereo unspecified) | nt | nt | nt | -15% | -32% | nt
CN(C)/N=C/c1c(O)ccc2ccccc12 | 45µM* | nt | -10% | ? | 56µM* | -10
Cc1ccc(-n2cc[nH]c2=S)cc1C | -25% | -4% | 1% | 21% | 35µM* | -8
COC(=O)C1=C(C)N(CC2CC2)C(=O)N[C@H]1CCc1ccccc1 | nt | nt | -6% | nt | nt | nt
COc1ccc(-c2cn3nc(N4CCCC(C(=O)Nc5ccccc5F)C4)sc3n2)cc1 (stereo unspecified) | -18% | nt | nt | -5% | -14% | nt
CN1C(=O)C2(c3ccccc31)N(C)CC(c1ccccn1)C21SC(=S)N(Cc2ccco2)C1=O (stereo unspecified) | 22µM* | ? | 2% | ? | 28µM* | -1
COc1ccc(-c2nc3n(n2)C(c2ccccc2OC)C(C(=O)Nc2cccnc2)=C(C)N3)cc1 (stereo unspecified) | -12% | nt | nt | 31% | -20% | nt
Cc1ccc2nc(-c3c[nH]c4ccccc34)c(Nc3ccc(F)cc3)n2c1 | -34% | nt | nt | -8% | ? | nt
COc1ccc(Cl)cc1C(=O)Nc1ccc2oc(-c3ccc(C(C)(C)C)cc3)nc2c1 | 2% | nt | nt | 12% | -11% | nt
O=C(O)c1ccc(C(=O)c2ccc3c(c2)C(=O)N(Cc2ccco2)C3=O)cc1 | -10% | -12% | 1% | 22% | -16% | -71*
